# Results published in the supplement of paper PMC12636033.
# ± gives the standard deviation of the averaged measurements. The full ranking holds about 33,000 sequences; the median of “E-score (rank enrichment, -0.5 to 0.5)” is about -0.0075, and the highest 2% start at about 0.23. This is one part of a sample in which the highest values are shown more often than they occur.
# Tested on: WT Max(13-93) synthetic (M65Nle)
# Assay: PBM 8-mer E-score (E-score (rank enrichment, -0.5 to 0.5)); higher = stronger preferential binding
# Description: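 Protein binding microarray (universal PBM chip covering all 10-mers in fixed probe flanks) with chemically synthesized human Max(13-93) bHLH-LZ analogs (not full-length Max) bearing noncanonical residues (hArg, Tha, Aib, Nle at 65) and aromatic Cys staples. Read-out per 8-mer (and its reverse complement): E-score (rank-based enrichment, -0.5 to 0.5) and Z-score of median probe intensity.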
row,Sequence,PBM 8-mer E-score
1,ACATGTTG,0.239 ± 0.012
2,ACCACGCC,0.0629 ± 0.16
3,CAGTTACG,-0.0592 ± 0.044
4,ATGTCCAC,0.113 ± 0.011
5,ATTACATA,0.24 ± 0.039
6,AAATTAAA,0.198 ± 0.044
7,CTAAACAA,0.0536 ± 0.046
8,CACCCTTA,0.118 ± 0.056
9,ACACACAA,0.0899 ± 0.06
10,CATAATCA,0.101 ± 0.028
11,TATAAATA,0.208 ± 0.025
12,CAAGCATA,0.104 ± 0.034
13,CGTTGCAA,-0.0452 ± 0.0072
14,GCTCTGAC,-0.2596 ± 0.00028
15,ACGTGGAC,0.331 ± 0.0084
16,CAATCACG,0.274 ± 0.05
17,CAAGAACA,0.0399 ± 0.038
18,ATGTAAAA,0.268 ± 0.011
19,ACTGATCG,-0.106 ± 0.045
20,ATGTTATC,0.0836 ± 0.016
21,CCCTGAAG,-0.071 ± 0.03
22,AAGTTGGC,-0.119 ± 0.0037
23,GATGCGTA,0.0564 ± 0.052
24,ATGTGCAG,0.0828 ± 0.0059

row,Sequence,PBM 8-mer E-score
1,ATGTTTAA,0.22 ± 0.078
2,TGTATACA,0.307 ± 0.074
3,AAAGTTAG,0.127 ± 0.044
4,TGTAAACA,0.237 ± 0.079
5,CACCTTTC,0.0495 ± 0.029
6,ACACGTGA,0.4747 ± 0.0033
7,GGACGTGA,-0.0819 ± 0.01
8,CCCGCGCC,-0.134 ± 0.14
9,GGATGCCC,-0.0856 ± 0.021
10,CAAGGCCA,0.0607 ± 0.0078
11,GATAATTA,0.157 ± 0.17
12,CACGTGTC,0.4823 ± 0.0015
13,AATAACAC,0.0775 ± 0.12
14,CAAGTATA,0.0775 ± 0.011
15,ACATGTCT,0.222 ± 0.1
16,AACGTGGG,0.215 ± 0.03
17,AAGTGTCA,0.0618 ± 0.14
18,GTAATCAC,-0.0619 ± 0.076
19,ACCATGAT,0.136 ± 0.019
20,GTATGCAC,0.1415 ± 0.00096
21,CCCTCCTC,-0.0364 ± 0.059
22,TAAGTTGA,0.0328 ± 0.044
23,AGTTATCA,0.07501 ± 0.00026
24,ACACGACA,0.289 ± 0.1

row,Sequence,PBM 8-mer E-score
1,GGGGGCTA,-0.0501 ± 0.18
2,ACCATGCA,0.221 ± 0.0057
3,AGCCGTCA,-0.0749 ± 0.036
4,GCACGCGC,0.171 ± 0.025
5,AATGTGCC,-0.0182 ± 0.064
6,TAGTGCAA,0.023 ± 0.006
7,TAATATAA,0.183 ± 0.014
8,ATTGTCTA,0.26 ± 0.005
9,ATGACACA,0.236 ± 0.042
10,TGATAAAA,0.282 ± 0.056
11,AACAATAA,0.213 ± 0.15
12,GATGTGTA,-0.0106 ± 0.19
13,CCCGCCCC,0.285 ± 0.14
14,CGATCCAG,-0.318 ± 0.024
15,CGTGGCGA,0.015 ± 0.0011
16,ATAATTAT,0.239 ± 0.0049
17,CCGTGTCG,-0.151 ± 0.011
18,CGACGTGA,0.0688 ± 0.0071
19,ACTAGGTA,0.102 ± 0.04
20,AAAATTCG,0.181 ± 0.015
21,ATGTGTAC,0.184 ± 0.011
22,TGAAGTAA,0.119 ± 0.0048
23,AATAATGC,0.245 ± 0.095
24,CCACGTTC,0.0954 ± 0.045

row,Sequence,PBM 8-mer E-score
1,AGCAATGC,0.12 ± 0.09
2,AGAAGTAA,0.154 ± 0.0017
3,AATACATG,0.243 ± 0.072
4,GATGGCAA,0.158 ± 0.091
5,ATATTAGA,0.172 ± 0.004
6,GACTATAA,0.13 ± 0.0092
7,ATTAAGTG,0.106 ± 0.19
8,ATTTATTA,0.152 ± 0.031
9,AAGTGGAT,-0.0604 ± 0.074
10,AAAATGTG,0.205 ± 0.015
11,CATAATAA,0.114 ± 0.18
12,AGCGTGTA,0.11 ± 0.018
13,ACATACGA,0.237 ± 0.015
14,GCTTTTAA,-0.0112 ± 0.043
15,GAAAACAA,0.206 ± 0.059
16,AATAATGA,0.259 ± 0.073
17,GGCTGGCA,-0.311 ± 0.1
18,CAAATAGC,0.0495 ± 0.0037
19,TCGCTGCA,-0.149 ± 0.09
20,TGTAGAAA,0.284 ± 0.026
21,CCCGCCCG,0.025 ± 0.078
22,CCCATACA,0.0285 ± 0.11
23,CCCCTTAG,-0.25 ± 0.047
24,GTGAGTCA,-0.117 ± 0.064
